Compounds with a hit are over-represented: about 7% of the library has one in this group of screens.
ATXN viability = reduces viability in counter-screen for ATXN expression inhibitors; AID 651635; Potency, µM (titrated, usually from 56.7 µM), actives largely listed as cytotoxic; S2 cells (HEK-293 line with an ATXN2-luciferase reporter) viability, CellTiter-Fluor protease fluorescence, 24 h; 0.49% of 400,000 active; note: nearly all actives have a fitted effect of over 40% in size
ATXN2 expr inh = ATXN2 expression inhibition. HEK-293 ATXN2-luciferase reporter, luminescence, 24 h. Potency, µM (doses to about 57 µM), usual class: inhibitors. 0.72% of 360,000 active; note: nearly all actives have a fitted effect of over 55% in size
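ATXN2-luciferase reporter cells (luciferase flanked by upstream and downstream ATXN2 gene portions) were treated 24 h at 37 °C with compounds at up to 57 uM. SteadyGlo luminescence gave expression; GF-AFC fluorescence gave viability.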
IL-1B inflam inh = inflammasome signaling inhibition, IL-1 beta readout; THP-1 LPS/ATP IL-1B secretion, AlphaLISA, 16 h; active compounds read low; activity change, % at 57.5 µM; 4.7% of 360,000 active; in the data active = activity change below about -50%; inconclusive = mostly about -30% to -49%
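Secreted IL-1B measured by AlphaLISA bead assay after 16 h compound exposure of THP-1 cells; compounds (final up to 57.5 uM) added 1 h before LPS (250 ng/mL) and ATP (1.25 mM) stimulation; lower signal means less secretion.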
Integrin act MD = activators of alpha7 integrin expression for muscular dystrophy. alpha7betagal myoblasts, beta-gal FDG fluorescence, 48 h. Potency, µM (top dose mostly 38.3 µM), most hits filed as activators. 0.064% of 350,000 active; note: nearly all actives have a fitted effect of over 60% in size
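Alpha7betagal+/- myoblasts (passage 13) were plated 16-24 hr, then exposed to compounds (1:260 dilution of DMSO stock) for 48 hours at 37C. After MPER lysis, β-galactosidase reporter activity was read as FDG fluorescence (ex 480/em 540) after 30 minutes.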
D3 ag = activates the human D3 dopamine receptor. D3R DiscoveRx beta-arrestin cells, luminescence, 90 min. max activation, %. 0.58% of 410,000 active; in the data active = max activation above about 30%
Target sequence (P35462 whole entry, looked up): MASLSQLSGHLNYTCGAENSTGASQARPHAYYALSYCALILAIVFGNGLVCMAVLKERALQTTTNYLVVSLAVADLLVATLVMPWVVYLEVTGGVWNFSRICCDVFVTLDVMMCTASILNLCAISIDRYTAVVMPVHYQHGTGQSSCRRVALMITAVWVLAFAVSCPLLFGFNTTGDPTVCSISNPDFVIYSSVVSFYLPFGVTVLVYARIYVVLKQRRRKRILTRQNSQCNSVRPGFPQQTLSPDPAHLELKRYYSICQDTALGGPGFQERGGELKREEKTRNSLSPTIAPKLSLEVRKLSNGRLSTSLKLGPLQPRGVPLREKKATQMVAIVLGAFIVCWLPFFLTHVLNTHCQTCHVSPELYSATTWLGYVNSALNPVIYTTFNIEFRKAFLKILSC
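Cells at 1500/well, incubated overnight, then treated with pinned compounds (dopamine as control) for 90 min at 37 degrees C. DiscoveRx reagent added for 30 - 60 minutes at room temperature; luminescence read.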
D3 antag = D3 dopamine receptor (human) antagonism | P35462 | D3R cells, DiscoveRx beta-arrestin luminescence, antagonist mode; active compounds read low | max response, negative = inhibition, % | 2.5% of 360,000 active | AID 652054; in the data active = max response below about -50%; inconclusive = no clear call, values can overlap the other calls
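Cells expressing the human receptor were seeded at 1500 cells/well, incubated overnight at 37 degrees C in 5% CO2, then exposed to library compounds with dopamine controls for 90 minutes at 37 degrees C before luminescent detection.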
Hits are given with their value; 0 = inactive; ? = inconclusive; - = no result shown; ! = not confirmed by another sample; [ ] = another dose, or the depositor's remark. Unless noted, calls come from the whole dose curve; as a rule, active = well fitted curve in the direction sought with a large enough effect; inconclusive = small, poorly fitted or top-dose-only effect, or another doubt; inactive = no such curve, though single readings can be large; an effect the other way counts as inactive or inconclusive.

SMILES	ATXN viability	ATXN2 expr inh	IL-1B inflam inh	Integrin act MD	D3 ag	D3 antag
CCOC(=O)Cc1nn(CC)c(=O)c2ccccc12	0	0	0	0	0	0
CN1CCN(c2ccc(C(=O)c3ccccc3)cc2[N+](=O)[O-])CC1	0	0	-53	0	0	0
Clc1ccccc1OCCN1CCC(Cc2ccccc2)CC1	?	-	?	0	0	-89.9
CCOc1ccc(C(=O)N/N=C/c2cc([N+](=O)[O-])cs2)cc1	0	0	0	0	0	0
CCOC(=O)c1sc(NS(=O)(=O)c2ccc(F)cc2)nc1C	0	0[11.3 µM]	0	0	0	0
Cc1ccnc(NC(=O)C2CCN(S(=O)(=O)c3ccc(C)c(C)c3)CC2)c1	0	0	-84	0	0	0
O=C(CCNS(=O)(=O)c1ccc(Br)s1)Nc1ccc(Br)cc1	0	0	-	-	0	-
CCN(CC)CCNc1ccc(C)c2sc3ccc(O)cc3c(=O)c12	-	?	-101	0	0	0
CC(C)(C)C(=O)C(Cc1ccccc1Cl)n1cncn1 (stereo not drawn)	0	0	0	0	0	0
COc1cccc(CN(C)CCCn2cnc3c(OC)ncnc32)c1	0	0	0	0	0	0
CN1CCN(C2=C(Cl)C(=O)c3ccccc3C2=O)CC1	-	23.8µM	-104.4	0	0	?
Cc1oc(-c2ccccc2Cl)nc1CS(=O)(=O)CC(=O)NC(C)c1ccccc1 (stereo not drawn)	0	0	0	0	0	0
O=C(CNC(=O)Cc1ccccc1)NCC(=O)N1CCN(C(c2ccccc2)c2ccccc2)CC1	0	-	0	?	0	0
N/C(=N\OC(=O)c1ccc(Cl)c(Cl)c1)c1cccc(CSc2ccccn2)c1	0	0	0	0	0	0
COc1cc(OC)cc(-c2c(-c3cccs3)c3cc(-c4ccc5[nH]ccc5c4)ccc3n2C)c1	0	0	0	0	39	0
CC12CN3CC(C)(CN(C1)C3c1ccc([N+](=O)[O-])o1)C2 (stereo not drawn)	0	0	0	0	0	0
COc1ccccc1NC(=S)N/N=C/c1cccc(C)c1	?	0	0	0	0	0
S=C(c1ccc(-c2ccc(Cl)cc2)o1)N1CCCCC1	0	0	-52	0	0	0
CN(C)C(CNC(=O)Nc1cccc(Cl)c1)c1cccnc1 (stereo not drawn)	0	0	0	0	0	-52
CC1(C)CC(=O)C=C(Nc2ccc(C(=O)O)c(O)c2)C1	0	0	0	10µM	0	0
CC(/C=C1\SC(=O)N(CCCC(=O)O)C1=O)=C\c1ccccc1	0	1.3µM	0	0	0	0
COc1ccc(/C=C/c2c([N+](=O)[O-])c(=O)n(C)c(=O)n2C)cc1OC	0	0	0	0	0	0
COC(=O)C(CC(C)C)NC(=O)C(Cc1ccccc1)NC(=O)C1CCCN1C(=O)OC(C)(C)C (stereo not drawn)	0	0[11.3 µM]	-70.5	0	0	0
CCOCCCNC(=O)c1cnc2sc(N3CCCCC3)nn2c1=O	?	0	-	-	0	-
COc1ccc(OC)c(S(=O)(=O)Nc2ccccc2C(=O)N2CCCCC2)c1	0	0	0	0	0	0
SMILES	ATXN viability	ATXN2 expr inh	IL-1B inflam inh	Integrin act MD	D3 ag	D3 antag
CCOC(=O)c1cnc2c(C)cc(Cl)cc2c1N1CCN(C)CC1	-	0	-64	0	0	0
CCOC(=O)Cc1nn(Cc2nc(-c3ccc(C#N)cc3)cs2)c(=O)c2ccccc12	?	?	0	0	31	0
CSC(SC)=C(C#N)C(=O)c1ccccc1	-	22µM	-89	0	0	0
CN1CCN(C(=O)CC23CC4CC(CC(C4)C2)C3)CC1	0	0	0	?	0	-78
O=C(CN1CC(c2ccccc2)CC1=O)N/N=C/c1cc(Br)ccc1O (stereo not drawn)	0	14µM	0	0	0	0
O=C(C1CCCCC1)N1CCc2ccccc21	0	0	0	0	0	0
COc1ccc(C(C)=O)cc1CN1C(=O)NC2(CCCC2)C1=O	0	0[11.3 µM]	0	0	0	0
